Screening data deposited in PubChem BioAssay by National Center for Advancing Translational Sciences (NCATS).
In the library only some 7.5% were active in any assay of this set; here they are far more common.
ELG1 repair inh: inhibitors of ELG1-dependent DNA repair in HEK293T cells; 330,000 compounds, 2.3% hits; Potency, µM (titrated, usually from 46.1 µM), for the others: at the top dose activity change, negative = inhibition, hits mostly inhibitors; AID 504467; HEK293T ELG1-luciferase reporter, luminescence, 16 h; DNA damage induced by 5-fluorouridine; also: potency is read from the fitted curve at half-maximal effect; nearly all actives have a fitted effect of over 55% in size
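HEK293T cells expressing luciferase-tagged ELG1 (2,000/well) received 5-Fluorouridine plus compound or DMSO for 16 hr at 37 °C. Luciferase was read by ONE-Glo luminescence after 30 min at room temperature.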
TSHR antag: human thyrotropin receptor antagonism | TSHR-expressing cells, TSH-stimulated cAMP HTRF, 2 h; stronger effect = lower value | activity change, negative = inhibition, % at 11.5 µM | 330,000 compounds, 0.2% hits;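 active = activity change below a set negative limit, meaning inhibition stronger than a set level, cut at about -70% in these data; inconclusive = activity change between two set negative limits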
Target sequence (P16473 whole entry, looked up): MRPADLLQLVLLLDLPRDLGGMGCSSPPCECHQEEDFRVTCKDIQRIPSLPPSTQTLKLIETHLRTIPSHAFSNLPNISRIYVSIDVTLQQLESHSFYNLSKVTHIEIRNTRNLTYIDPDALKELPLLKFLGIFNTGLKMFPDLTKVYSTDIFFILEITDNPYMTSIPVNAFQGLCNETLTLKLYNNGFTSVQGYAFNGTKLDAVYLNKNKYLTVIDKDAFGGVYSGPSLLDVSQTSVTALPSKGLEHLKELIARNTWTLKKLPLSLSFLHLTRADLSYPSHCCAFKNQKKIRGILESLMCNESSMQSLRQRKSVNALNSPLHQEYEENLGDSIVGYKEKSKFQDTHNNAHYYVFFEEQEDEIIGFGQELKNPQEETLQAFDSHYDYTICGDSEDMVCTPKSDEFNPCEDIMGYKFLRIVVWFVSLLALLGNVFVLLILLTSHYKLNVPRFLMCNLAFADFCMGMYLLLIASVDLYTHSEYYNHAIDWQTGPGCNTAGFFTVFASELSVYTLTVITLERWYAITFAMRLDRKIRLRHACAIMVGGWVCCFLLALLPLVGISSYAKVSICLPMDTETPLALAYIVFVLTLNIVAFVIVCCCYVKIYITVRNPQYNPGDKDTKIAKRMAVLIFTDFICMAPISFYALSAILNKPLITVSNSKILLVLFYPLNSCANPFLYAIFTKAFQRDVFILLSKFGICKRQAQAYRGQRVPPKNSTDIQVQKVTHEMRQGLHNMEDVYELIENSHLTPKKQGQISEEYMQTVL
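Inhibition of cAMP made by TSHR-expressing cells under TSH stimulation (4nM final, EC80; 2 h, 37 deg C) is quantified with a one-step lysis HTRF kit, anti-cAMP cryptate versus cAMP-d2.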
B2AR arrestin: agonists driving beta-arrestin recruitment to human beta2-adrenergic receptor. Potency, µM (titrated, usually from 46.1 µM), without a hit: at the top dose activation, actives largely listed as activators. beta-arrestin recruitment to beta2AR, cell-based reporter. 330,000 compounds, 0.02% hits. P07550;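 also: potency is read from the fitted curve at half-maximal effect; 0% = DMSO controls and full agonism = EC100 isoproterenol or metaproterenol; nearly all actives have a fitted effect of over 65% in size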
RORg inh: inhibitors of mouse ROR gamma transcriptional activity; P51450; Drosophila S2 Gal4-RORgamma UAS-luciferase reporter, 20 h; 310,000 compounds, 5.4% hits; AID 2551; Potency, µM (doses to about 53.6 µM), for inactives: at the top dose activity change, negative = inhibition, most hits filed as inhibitors; also: potency is read from the fitted curve at half-maximal effect; nearly all actives have a fitted effect of over 60% in size
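Luciferase reporter read in Schneider cells carrying Gal4-RORγ (mouse) and UAS-Photinus luciferase; cells given compound 1 h before 700 uM copper sulfate induction, then incubated 20 h at ambient temperature.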
VP16 counter: counter-screen for ROR gamma inhibitors: Gal4-VP16 reporter. AID 2546. 310,000 compounds, 3.5% hits. Drosophila S2 Gal4-VP16 UAS-luciferase, luminescence, 20 h. Potency, µM (highest dose often 53.6 µM), inactives show at the highest dose activity, negative = inhibition, usual class: inhibitors;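 also: Gal4-VP16 expression switched on by copper sulfate through the metallothionein promoter; potency is read from the fitted curve at half-maximal effect; nearly all actives have a fitted effect of over 50% in size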
An asterisk follows results filed as active; ? = inconclusive; . = no result given; [ ] = another dose, or the depositor's remark. Unless noted, calls follow the shape of the dose curve; as a rule, active = well fitted curve in the direction sought with a large enough effect; inconclusive = small, poorly fitted or top-dose-only effect, or another doubt; inactive = no such curve, though single readings can be large; an effect the other way counts as inactive or inconclusive. Unless noted, % is scaled to controls: 0 for no effect and ±100 for the full control effect.

SMILES | ELG1 repair inh | TSHR antag | B2AR arrestin | RORg inh | VP16 counter
CC(=O)Nc1ccc(OCC(O)Cn2c(CO)nc3ccccc32)cc1 (centres undefined) | 6% | 1 | 5% | 1% | -14%
COC(=O)c1ccc(Cn2nc(C)c(Cl)c2C)o1 | 1% | 5 | 0% | -9% | -11%
Cn1nnnc1SCC(=O)N1CCN(S(=O)(=O)c2ccc(Cl)cc2)CC1 | -5% | 16 | -1% | 27% | 0%
CC1(C)C[C@@H]2C(=O)CCC3O[C@@]3(C)CCC21 (some centres undefined) | . | . | . | 0% | 5%
COc1ccccc1NC(=S)NC1CCCCCCCCCCC1 | ? | -19 | 0% | 2.8µM* | ?
CC(C)(Oc1ccc(Br)cc1Cl)C(=O)Nc1ccon1 | 1% | 4 | -1% | 28% | -4%
Clc1ccc(-c2csc(-c3cccnc3)n2)s1 | ? | -3 | 0% | 37% | -5%
CO/N=C(\C)CCN1CCc2nc(-c3ccccc3)c(-c3ccccc3)cc2C1 | . | . | . | -23%[10 µM] | 5%[10 µM]
CN1CCN(CCn2c(=S)[nH]c3ccccc3c2=O)CC1 | 15% | 3 | 0% | -8% | 5%
CCOC(=O)C1=C(C)N(C)C(=S)NC1c1c(OCC)ccc2ccccc12 (centres undefined) | 6% | -5 | 0% | 2.8µM* | 18µM*
Cc1cccc(C)c1OCC(=O)Nc1ccccc1N1CCCCC1 | 3% | -8 | 0% | -44% | 18µM*
CC(=O)OCC1OC(C#Cc2ccc(Br)cc2)C=CC1OC(C)=O (centres undefined) | . | . | . | 2%[10 µM] | 3%[10 µM]
Cc1cccc(-n2c(-c3csc4ccccc34)n[nH]c2=S)c1 | -12% | -8 | -1% | 2µM* | -18%
COc1cccc(-n2ccnc2SCC(=O)N2CCCc3ccccc32)c1 | 12% | -6 | 0% | -13% | 2%
COc1ccc(N2CCN(C(=O)c3ccc(CS(=O)(=O)c4ccccc4C)o3)CC2)cc1 | ? | -6 | 0% | 42% | 8%
CCn1cc(C(=O)NCc2ccco2)c(=O)c2cc(S(=O)(=O)N3CCCCCC3)ccc21 | 4.6µM* | 6 | 0% | -66% | ?
CCCC(=O)NC(=S)Nc1cccc(C(C)=O)c1 | -1% | 6 | 0% | 10µM* | ?
CC(CC(=O)N1CCN(c2ccccc2)CC1)S(=O)(=O)c1ccc2c(c1)NC(=O)CO2 (centres undefined) | 10µM* | -14 | 0% | ? | -19%
Cc1ccccc1-c1nc(Nc2ccncc2)c2ccccc2n1 | . | . | . | 7.1µM* | -20%
CCCn1c(-c2ccc(F)cc2)nc2c(NC(C)CCCN(CC)CC)nc(C)nc21 (centres undefined) | . | . | . | -30% | -11%
COc1ccc(C(=O)c2c(C(F)(F)F)oc3c2C(=O)c2ccccc2C3=O)cc1OC | 3.7µM* | 23 | 0% | 39% | ?
O=C(N/N=C/c1cc(Br)c(O)c(Br)c1O)c1cccnc1 | ? | -11 | 1% | ? | ?
CCN(CC)C(=O)c1cn(CCC#N)nc1-c1ccc2ccccc2c1 | 1% | -6 | 0% | 28% | 0%
CC1=CN2C(=N)/C(=C\c3cn(CCCOc4ccccc4)c4ccccc34)C(=O)N=C2S1 | ? | 6 | -1% | 7.1µM* | 5µM*
COC(=O)C1=C(C)NC(=S)NC1c1ccc(-c2cccc(Cl)c2)o1 (centres undefined) | ? | 9 | 4% | 14µM* | ?
SMILES | ELG1 repair inh | TSHR antag | B2AR arrestin | RORg inh | VP16 counter
CN1CCN(c2ncc3nc(-c4cccc(C#N)c4)c(=O)n(Cc4ccc(F)cc4)c3n2)CC1 | . | . | . | ? | 20µM*
CN(C)c1ccc(C2(c3ccc(N(C)C)cc3)OC(=O)c3cc(N(C)C)ccc32)cc1 | . | . | . | 0% | -9%
COc1cc2c(-c3ccc(O)cc3)nc3c(c(C)nn3-c3ccccc3)c2cc1OC | 9.2µM* | 2 | 0% | 8%[10 µM] | ?
Fc1ccc(-n2c(=S)[nH]c3cccnc32)cc1 | 6% | 17 | -1% | ? | ?
Cc1cnc(NC(=O)CCNC(=O)c2ccccc2Cl)s1 | -2% | 7 | 0% | 8% | 6%
Cc1cc(C)nc(/N=c2/ssnc2Cl)c1 | ? | -9 | 0% | 20µM* | ?
CCOc1ccc(NC(=O)Nc2cccc(C(=O)O)c2)cc1 | ? | -3 | 0% | 5µM* | 5µM*
CNc1nc(-c2cccnc2)nc2ccccc12 | . | . | . | 4% | ?
Cc1ccc(C)c(N2CCN(CCCNC(=O)Cn3cc4c(n3)CCCCC4)CC2)c1 | ? | 1 | 0% | 13µM* | 20µM*
Cc1ccc(N2C(=O)N(CC(=O)Nc3cccc(Cl)c3)C(=O)C2C)cc1 (centres undefined) | 15% | -1 | 0% | . | .
CCCCn1c(=O)n(CC(=O)Nc2c(CC)cccc2CC)c(=O)c2c1nc(CO)n2CCC | -5% | 4 | 0% | 7.1µM* | -2%
C/C(=N\NC(=O)c1ccc(CSc2cccc3cccnc23)cc1)C1CCCCC1 | -8% | 2 | 0% | -21% | -4%
CC1=NN(C(=O)c2ccc(Br)cc2)C(O)(C(F)(F)OC(F)(F)F)C1 (centres undefined) | -1% | -4 | 0% | 11µM* | 18µM*
COc1ccccc1-n1c(SCC(=O)Nc2ccc(NC(C)=O)cc2)nc2c([nH]c3ccccc32)c1=O | 10µM* | -10 | 11% | 4% | -28%
CC(=O)NC(=S)Nc1ccc(NC(=S)NC(=O)/C=C/c2ccco2)cc1 | -3% | -12 | -1% | ? | -16%
COc1cc(NC(=O)c2cc3c(C)nc4ccccc4c3o2)cc(OC)c1OC | 7.3µM* | -20 | 0% | -9% | -2%
FC(F)(F)c1cnc2c(c1)[nH]c(=S)n2-c1ccc(Cl)cc1 | 16µM* | -5 | 1% | 7.9µM* | ?
C[C@@]12CCc3occc3[C@H]1CC[C@@]13C[C@@H](CC[C@H]12)[C@@](O)(CO)C3 | . | . | . | -19% | 1%
C[C@@H]1COC(=O)[C@H](Cc2ccc(F)cc2)C/C=C\C[C@@H](CC(=O)NCCO)C(=O)N1 | 8% | 2 | 0% | . | .
O=C(Cc1ccc(Cl)cc1)N/N=C/c1c(Cl)cccc1Cl | ? | 8 | 7% | -6%[10 µM] | -10%
